What all share (assay): PBM binding z-score (relative to random genomic background probes); higher = stronger binding; sequences stand for … in GC…GCGATTGACAGCGTAGAATGAAGG
Test [1] concerns FXR:RXRa (NR concentration 270 nM, RXRa partner concentration 90 nM). The gist of the method: (§1)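 Random background probes are the reference for binding z-scores. These scores derive from regression-normalized fluorescence on custom Agilent 4×180K protein-binding microarrays incubated 1 h with ligand-free nuclear receptor dimers. Binding was detected with antibodies against each partner (one per run).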

In test [2] the test system is LXRa:RXRa (NR concentration 270 nM, RXRa partner concentration 90 nM). A digest of the protocol:
as §1

Test [3] has as its system LXRa homodimer (NR concentration 270 nM). The gist of the method: as §1
In test [4] the test system is LXRb:RXRa (NR concentration 270 nM, RXRa partner concentration 90 nM). The gist of the method: as §1
Test [5] concerns LXRb homodimer (NR concentration 270 nM). A digest of the protocol: as §1
Test [6] concerns PPARa:RXRa (NR concentration 270 nM, RXRa partner concentration 90 nM). A digest of the protocol: as §1
The test system of test [7] is PPARg:RXRa (NR concentration 180 nM, RXRa partner concentration 90 nM). The gist of the method:
as §1

The subject of test [8] is PPARg:RXRa 270nM:90nM, anti-RXR (NR concentration 270 nM, RXRa partner concentration 90 nM). A digest of the protocol:
as §1

Test [9] relates to PPARg:RXRa 30nM:10nM, anti-RXR (NR concentration 30 nM, RXRa partner concentration 10 nM). A digest of the protocol:
as §1

Test [10] relates to PPARg:RXRa 90nM:30nM, anti-RXR (NR concentration 90 nM, RXRa partner concentration 30 nM). The gist of the method:
as §1

Test [11] relates to PPARg:RXRa DBDmut IVT, anti-RXR (DBD mutation: RXRa K156A/R161A, NR concentration 270 nM, RXRa partner concentration 90 nM). The gist of the method: as §1
Test [12] relates to PPARg:RXRa IVT, anti-PPARg (NR concentration 270 nM, RXRa partner concentration 90 nM). A digest of the protocol: as §1
Test [13] relates to PPARg DBDmut:RXRa IVT, anti-PPARg (DBD mutation: PPARg1 K132A/R137A, NR concentration 270 nM, RXRa partner concentration 90 nM). The gist of the method: as §1
Test [14] relates to PPARg DBDmut IVT, anti-PPARg (DBD mutation: PPARg1 K132A/R137A, NR concentration 270 nM). A digest of the protocol:
as §1

For test [15], the system named is PPARg homodimer (NR concentration 180 nM). A digest of the protocol:
as §1

Test [16] has as its system PXR:RXRa (NR concentration 270 nM, RXRa partner concentration 90 nM). The gist of the method: as §1
Test [17] deals with PXR homodimer (NR concentration 270 nM). A digest of the protocol: as §1
Test [18] deals with RARa:RXR (NR concentration 270 nM, RXRa partner concentration 90 nM). A digest of the protocol:
as §1

In test [19] the test system is RARa homodimer (NR concentration 270 nM). A digest of the protocol: as §1
Test [20] deals with RARb:RXRa (NR concentration 270 nM, RXRa partner concentration 90 nM). A digest of the protocol: as §1

ATACCAAGGTGATCGTGAGGTTGTTGATACTAAC: the PBM binding z-score is 0.619 in test [1]; 0.547 in test [2]; 0.106 in [3]; 0.338 in test [4]; -0.241 in test [5]; 0.626 in test [6]. For the same sequence, the PBM binding z-score in test [7] stood at 0.435; in test [8], 0.149; in [9] it was 0.0438; in test [10], 0.112; in test [11], 0.768; in test [12] it was 0.997. The PBM binding z-score in test [13] is 0.831; in test [14], 0.892; in test [15] it was 0.541; in test [16], 0.741; in test [17] it was 0.299; in test [18], 0.978. Further, the PBM binding z-score in [19] was 0.0495; in test [20] it was 0.63.

Take CGTCCAAGGTCAAAGGTCAGTGATGAGATGACGG: the PBM binding z-score in [1] was determined as 8.34; in test [2] it was 6.88; in [3] it was 3.97; in test [4], 6.55; in [5], 2.01; in test [6] it was 7.15. Moreover, the PBM binding z-score in test [7] came to 10.7; in test [8] it was 8.75; in test [9], 8.43; in test [10], 9.31; in [11], 4.14; in [12] it was 5.89. Also, the PBM binding z-score is 0.972 in [13]; 0.974 in test [14]; 3.97 in test [15]; 6.83 in test [16]; 1.94 in [17]; 8.65 in test [18]. The PBM binding z-score stood at 1.61 in test [19] and 6 in test [20].

Take TCTGCTAGTTCAACGATGGTCAGCTAATCTGCTA: the PBM binding z-score in test [1] was 0.141; in test [2] it was 0.175; in test [3], -0.555; in test [4] it was -0.303; in test [5], -0.648; in [6], 0.264. For the same sequence, the PBM binding z-score is -0.456 in [7]; 0.558 in test [8]; 1.26 in [9]; 0.99 in test [10]; 0.463 in test [11]; -0.112 in test [12]. The PBM binding z-score is -0.479 in test [13]; -0.339 in test [14]; -1.27 in [15]; 0.51 in [16]; -0.0476 in [17]; 0.475 in [18]. In addition, the PBM binding z-score in [19] was -1.49; in test [20], 1.55.

With GGAACGAGGGCAAAGTTGATTGCATCTGTCGACG, the PBM binding z-score was 1.25 in test [1]; 0.976 in [2]; -0.336 in test [3]; 0.888 in test [4]; -0.546 in test [5]; 3.9 in test [6]. Moreover, the PBM binding z-score in test [7] was determined as 6.23; in test [8], 6.84; in test [9] it was 5.63; in [10], 6.92; in [11], 4.27; in test [12] it was 4.05. The PBM binding z-score in [13] was 0.0713; in test [14], -0.581; in test [15], 0.375; in test [16], 1.16; in [17] it was 0.179; in [18], 1.39. For the same sequence, the PBM binding z-score in [19] is -0.237; in test [20] it was 2.18.

For the sequence TCTTGTAGATCATGCAGGTTAAGAAAGCCTGAGT, the PBM binding z-score in test [1] was 0.492; in test [2], 0.415; in test [3], -0.144; in test [4] it was 0.657; in [5], -0.00581; in test [6], 1.14. The PBM binding z-score was -0.222 in [7]; 1.51 in test [8]; 2.51 in [9]; 2.08 in test [10]; 1.44 in test [11]; 0.879 in test [12]. Also, the PBM binding z-score in test [13] stood at 0.847; in test [14], 1.07; in test [15], 0.117; in [16] it was 0.641; in [17] it was 0.527; in test [18], 0.812. Besides, the PBM binding z-score amounted to 0.221 in [19] and 0.285 in [20].

CGTCAAAGTTGAACTAAGGTAACGTAAAGCACGC: the PBM binding z-score in [1] was 2.71; in [2] it was 3.29; in test [3] it was 3.88; in test [4], 1.57; in test [5] it was 0.134; in test [6], 2.26. Moreover, the PBM binding z-score was 1.45 in test [7]; 2.65 in [8]; 0.653 in [9]; 2.03 in [10]; 0.422 in [11]; 1.2 in [12]. The PBM binding z-score in [13] came out at 1.41; in test [14], 0.838; in test [15], 0.99; in test [16] it was 2.35; in test [17] it was 0.717; in test [18] it was 2.08. Also, the values for the PBM binding z-score in test [19] and in [20] were 0.0339 and 2.17, respectively.

Consider AGAGACAGGTGATGAAGGTAACTCAGGCTATCAT, for which the PBM binding z-score in [1] came to 0.266; in [2] it was 0.0997; in test [3], 0.0687; in test [4] it was 0.476; in test [5] it was 0.372; in test [6], 0.328. For the same sequence, the PBM binding z-score in test [7] is 0.629; in [8], 0.513; in test [9], 0.448; in test [10], 0.733; in test [11] it was -0.111; in [12], 0.416. Further, the PBM binding z-score in test [13] stood at 0.748; in test [14], 0.187; in test [15], 0.847; in [16] it was 0.283; in test [17], 0.671; in test [18], 0.263. Further, the PBM binding z-score worked out at 1.15 in test [19] and 0.706 in test [20].

These data come from the supplement of paper PMC6555819.
